PubChem BioAssay AID1159580 (chemical genetic matrix, 2015)
The campaign covered roughly 5,500 compounds. About 2,000 (36%) were called active. Inconclusive results (about 18%) are left out. No stated cut-off is given here; in the data, active means normalized growth mostly below about 0.91 (no sharp cut-off); inconclusive means no clear call, values can overlap the other calls; inactive means mostly above about 0.92. The list shows a part of the results.

Test: chemical genetic growth profiling, strain panel (AID 1159580);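 further: tested at 20 µM; growth read once vehicle control cultures reached saturation at 30 °C; 1 = growth at the plate median or of vehicle wells; lower values mean less growth of the strain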
Settings: growth OD

Measured: normalized growth

O=C(O[C@@H]1Cc2c(O)cc(O)cc2O[C@@H]1c1cc(O)c(=O)c2c(O)c(O)cc([C@H]3Oc4cc(O)cc(O)c4C[C@H]3OC(=O)c3cc(O)c(O)c(O)c3)c2c1)c1cc(O)c(O)c(O)c1
active: S. cerevisiae deletion strains, locus YJR075W, strain HOC1, hits give low values 0.753 | S. cerevisiae deletion strains, locus YKL160W, strain elf1, hits give low values 0.71 | S. cerevisiae deletion strains, locus YKL190W, strain CNB1, hits give low values 0.637 | S. cerevisiae deletion strains, locus YKR091W, strain srl3, hits give low values 0.927 | S. cerevisiae deletion strains, locus YLL001W, strain dnm1, hits give low values 0.614 | S. cerevisiae deletion strains, locus YLL026W, hits give low values 0.553 | S. cerevisiae deletion strains, locus YLL041C, strain sdh2, hits give low values 0.661 | S. cerevisiae deletion strains, locus YLR027C, strain aat2, hits give low values 0.407 | S. cerevisiae deletion strains, locus YLR039C, strain RIC1, hits give low values 0.598 | S. cerevisiae deletion strains, locus YLR058C, strain SHM2, hits give low values 0.525 | S. cerevisiae deletion strains, locus YLR221C, strain rsa3, hits give low values 0.573 | S. cerevisiae deletion strains, locus YLR258W, strain gsy2, hits give low values 0.523 | S. cerevisiae deletion strains, locus YLR262C, strain YPT6 (second series), hits give low values 0.539 | S. cerevisiae deletion strains, locus YLR268W, strain sec22, hits give low values 0.81 | S. cerevisiae deletion strains, locus YLR320W, strain mms22, hits give low values 0.619 | S. cerevisiae deletion strains, locus YLR330W, strain CHS5, hits give low values 0.898 | S. cerevisiae deletion strains, locus YLR342W, strain FKS1 (second series), hits give low values 0.449 | S. cerevisiae deletion strains, locus YLR342W, strain FKS1, hits give low values 0.447 | S. cerevisiae deletion strains, locus YLR357W, strain rsc2, hits give low values 0.602 | S. cerevisiae deletion strains, locus YLR370C, strain arc18, hits give low values 0.499 | S. cerevisiae deletion strains, locus YLR371W, strain rom2, hits give low values 0.849 | S. cerevisiae deletion strains, locus YLR384C, strain iki3, hits give low values 0.713 | S. cerevisiae deletion strains, locus YLR418C, strain cdc73, hits give low values 0.583 | S. cerevisiae deletion strains, locus YML016C, strain PPZ1, hits give low values 0.482 | S. cerevisiae deletion strains, locus YML120C, strain ndi1, hits give low values 0.634 | S. cerevisiae deletion strains, locus YMR058W, strain fet3, hits give low values 0.101 | S. cerevisiae deletion strains, locus YMR129W, hits give low values 0.604 | S. cerevisiae deletion strains, locus YMR205C, strain PFK2, hits give low values 0.353 | S. cerevisiae deletion strains, locus YMR231W, strain pep5, hits give low values 0.158 | S. cerevisiae deletion strains, locus YMR263W, strain SAP30, hits give low values 0.723 | S. cerevisiae deletion strains, locus YMR307W, strain GAS1, hits give low values 0.481 | S. cerevisiae deletion strains, locus YNL067W, strain RPL9B, hits give low values 0.699 | S. cerevisiae deletion strains, locus YNL071W, strain lat1, hits give low values 0.607 | S. cerevisiae deletion strains, locus YNL128W, strain TEP1, hits give low values 0.351 | S. cerevisiae deletion strains, locus YNL153C, strain GIM3, hits give low values 0.741 | S. cerevisiae deletion strains, locus YNL209W, strain ssb2, hits give low values 0.149 | S. cerevisiae deletion strains, locus YNL233W, strain BNI4, hits give low values 0.768 | S. cerevisiae deletion strains, locus YNL248C, strain rpa49, hits give low values 0.863 | S. cerevisiae deletion strains, locus YNL322C, strain KRE1 (second series), hits give low values 0.857 | S. cerevisiae deletion strains, locus YNL322C, strain KRE1, hits give low values 0.569 | S. cerevisiae deletion strains, locus YNR049C, strain mso1, hits give low values 0.913 | S. cerevisiae deletion strains, locus YOL006C, strain TOP1, hits give low values 0.216 | S. cerevisiae deletion strains, locus YOR001W, strain rrp6, hits give low values 0.57 | S. cerevisiae deletion strains, locus YOR061W, strain CKA2, hits give low values 0.848 | S. cerevisiae deletion strains, locus YOR069W, strain VPS5, hits give low values 0.891 | S. cerevisiae deletion strains, locus YOR070C, strain gyp1, hits give low values 0.495 | S. cerevisiae deletion strains, locus YOR080W, strain dia2, hits give low values 0.286 | S. cerevisiae deletion strains, locus YOR083W, strain WHI5, hits give low values 0.543 | S. cerevisiae deletion strains, locus YOR106W, strain vam3, hits give low values 0.119 | S. cerevisiae deletion strains, locus YOR184W, strain ser1, hits give low values 0.857 | S. cerevisiae deletion strains, locus YOR265W, strain rbl2, hits give low values 0.658 | S. cerevisiae deletion strains, locus YOR270C, strain vph1, hits give low values 0.223 | S. cerevisiae deletion strains, locus YOR290C, strain snf2, hits give low values 0.496 | S. cerevisiae deletion strains, locus YPL051W, strain arl3, hits give low values 0.263 | S. cerevisiae deletion strains, locus YPL055C, strain LGE1, hits give low values 0.473 | S. cerevisiae deletion strains, locus YPL078C, strain atp4, hits give low values 0.705 | S. cerevisiae deletion strains, locus YPL106C, strain sse1, hits give low values 0.593 | S. cerevisiae deletion strains, locus YPL240C, strain hsp82, hits give low values 0.679 | S. cerevisiae deletion strains, locus YPL241C, strain CIN2, hits give low values 0.922 | S. cerevisiae deletion strains, strain wtn01, hits give low values 0.808 | S. cerevisiae strains, strain wild type, hits give low values 0.491
inactive: S. cerevisiae deletion strains, locus YKL009W, strain mrt4, hits give low values 1.06 | S. cerevisiae deletion strains, locus YKL068W, hits give low values 1.04 | S. cerevisiae deletion strains, locus YKL085W, strain MDH1 (second series), hits give low values 1.05 | S. cerevisiae deletion strains, locus YKL085W, strain MDH1, hits give low values 1.05 | S. cerevisiae deletion strains, locus YKR001C, strain vps1, hits give low values 0.979 | S. cerevisiae deletion strains, locus YKR026C, strain gcn3, hits give low values 0.971 | S. cerevisiae deletion strains, locus YLR102C, strain apc9, hits give low values 1.04 | S. cerevisiae deletion strains, locus YLR113W, strain HOG1, hits give low values 1.12 | S. cerevisiae deletion strains, locus YLR262C, strain YPT6, hits give low values 0.69 | S. cerevisiae deletion strains, locus YML032C, strain rad52, hits give low values 1.05 | S. cerevisiae deletion strains, locus YML124C, strain tub3, hits give low values 1.02 | S. cerevisiae deletion strains, locus YMR078C, strain ctf18, hits give low values 1.02 | S. cerevisiae deletion strains, locus YMR125W, strain sto1, hits give low values 1.04 | S. cerevisiae deletion strains, locus YMR223W, strain ubp8, hits give low values 0.979 | S. cerevisiae deletion strains, locus YNL183C, strain NPR1, hits give low values 0.983 | S. cerevisiae deletion strains, locus YNL250W, strain rad50, hits give low values 1.02 | S. cerevisiae deletion strains, locus YNL271C, strain bni1, hits give low values 1.03 | S. cerevisiae deletion strains, locus YNL298W, strain CLA4, hits give low values 1.03 | S. cerevisiae deletion strains, locus YNL307C, strain MCK1, hits give low values 1.04 | S. cerevisiae deletion strains, locus YNR052C, strain pop2, hits give low values 0.975 | S. cerevisiae deletion strains, locus YOL012C, strain htz1 0.378 | S. cerevisiae deletion strains, locus YOL147C, strain pex11, hits give low values 1.01 | S. cerevisiae deletion strains, locus YOR136W, strain idh2, hits give low values 0.99 | S. cerevisiae deletion strains, locus YOR144C, strain elg1, hits give low values 1.01 | S. cerevisiae deletion strains, locus YOR231W, strain MKK1, hits give low values 1.04 | S. cerevisiae deletion strains, locus YOR316C, strain cot1, hits give low values 1.04 | S. cerevisiae deletion strains, locus YPL256C, strain CLN2, hits give low values 1.15 | S. cerevisiae deletion strains, locus YPR119W, strain clb2, hits give low values 1.03 | S. cerevisiae deletion strains, locus YPR141C, strain kar3, hits give low values 1.03 | S. cerevisiae deletion strains, locus YPR163C, strain tif3, hits give low values 1.02 | S. cerevisiae deletion strains, locus YPR167C, strain met16, hits give low values 1.02
